From PubChem BioAssay (EPA / NIEHS) come the findings set out here.

The target of assay [1] is Estrogen receptor (Homo sapiens) (UniProt P03372). The assay can be described thus: OT_ER_ERaERa_1440: Odyssey Thera (OT) 24-hour HEK293T Protein-Complementation Assay for Estrogen Receptor-alpha/-alpha Homodimer (AID 2283349).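 Note: hits raise fluorescence above DMSO for agonists and antagonists alike.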 A digest of the protocol:
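Protein-fragment complementation between two human ERα ligand-binding domains (aa 310-547) in stably transfected HEK293T cells was monitored after 24 h treatment, using fluorescence intensity relative to vehicle controls.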

For assay [2] the target is unchanged. The assay can be described thus: OT_ER_ERaERa_0480: Odyssey Thera (OT) 8-hour HEK293T Protein-Complementation Assay for Estrogen Receptor-alpha/-alpha Homodimer (AID 2283351).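 Note: rise in fluorescence from reassembled reporter fragments on ERα LBD homodimer in nucleus or whole cell.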 A digest of the protocol:
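HEK293T, stable ERα LBD (aa 310-547) PCA homodimer; 8 h compound exposure; fluorescence intensity, laser scanning cytometer; positive fitting direction, DMSO baseline.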

Assay [3] addresses T1, Estrogen receptor (Homo sapiens) + Estrogen receptor beta (Homo sapiens) (UniProt P03372+Q92731). In words: OT_ER_ERaERb_0480: Odyssey Thera (OT) 8-hour HEK293T Protein-Complementation Assay for Estrogen Receptor-alpha/-beta Heterodimer (AID 2283352). The procedure, abridged:
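Increase in mean fluorescence intensity, measured by laser scanning plate cytometry, reported ER-alpha/ER-beta LBD complementation in HEK293T cells after 8 h chemical exposure. DMSO served as baseline; basal signal is low, punctate and cytoplasmic.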

Assay [4] has as its target T1, Estrogen receptor (Homo sapiens) + Estrogen receptor beta (Homo sapiens). In words: OT_ER_ERaERb_1440: Odyssey Thera (OT) 24-hour HEK293T Protein-Complementation Assay for Estrogen Receptor-alpha/-beta Homodimer (AID 2283356).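 Note: heteromer of ER alpha and ER beta binding domains; hits raise reporter fluorescence and both agonists and antagonists give an increase.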 The procedure, abridged:
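Heterodimerisation of ERα (aa 310-547) and ERβ (aa 263-489) ligand binding domains was tracked as fluorescence gain in stably transfected HEK293T cells following 24 h dosing, normalised to DMSO controls.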

The target of assay [5] is Estrogen receptor beta (Homo sapiens) (UniProt Q92731). The assay can be described thus: OT_ER_ERbERb_0480: Odyssey Thera (OT) 8-hour HEK293T Protein-Complementation Assay for Estrogen Receptor-beta/-beta Homodimer (AID 2283357).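 Note: active means signal gain over DMSO baseline.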 The procedure, abridged:
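Cells (HEK293T, stable ER-beta LBD PCA pair) are treated 8 hours, fixed and Draq5-stained; signal is fluorescence intensity increase relative to vehicle, fitted in the gain direction.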

Assay [6] deals with Androgen Receptor/SRC-1 Co-activator, AR (gene 367) (UniProt P10275). The assay can be described thus: OT_AR_ARSRC1_0960: Odyssey Thera (OT) 16-hour HEK293T Protein-Complementation Assay for Androgen Receptor/SRC-1 Co-activator (AID 2283353).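 Note: actives raise the signal above DMSO so potency reflects increased AR and SRC-1 complex.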 A digest of the protocol:
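Split-Venus PCA, AR/SRC-1 fusions, stable HEK293T; 16 h compound exposure; imaged at 488 and 635 nm; N/C ratio (488 nm channel), min 400 cells/image; positive-direction fit, DMSO baseline.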

Assay [7] has the same target. The assay can be described thus: OT_AR_ARSRC1_0480: Odyssey Thera (OT) 8-hour HEK293T Protein-Complementation Assay for Androgen Receptor/SRC-1 Co-activator (AID 2283354).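 Note: hits raise the complementation signal above DMSO so AC50 marks enhancers.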 A digest of the protocol:
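Measures AR/SRC-1 binding by Venus YFP fragment complementation in HEK293T stable lines at 8 h post-dose. Imaging quantifies the 488nm nucleus/cytoplasm ratio in ≥400 cells; DMSO defines baseline.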

The target in assay [8] is rat Mineralocorticoid Receptor (MR), Nr3c2 (gene 25672) (UniProt P22199). The assay can be described thus: NVS_NR_rMR: NovaScreen (NVS) Nuclear Receptor Binding Assay for rat Mineralocorticoid Receptor (MR) (AID 2283355). Here is the method: NVS_NR_rMR is a biochemical, single-readout assay that uses extracted gene-proteins from Adrenalectomized rat brain supernatant in a tissue-based cell-free assay. Measurements were taken 24 hours after chemical dosing in a 96-well plate.NVS_NR_rMR is one of one assay component(s) measured or calculated from the NVS_NR_rMR assay. It is designed to make measurements of radioligand binding, a form of binding reporter, as detected with scintillation counting signals by Lysate-based radiodetection technology.Data from the assay component NVS_NR_rMR was analyzed into 1 assay endpoint. This assay endpoint, NVS_NR_rMR, was analyzed in the positive analysis fitting direction relative to DMSO as the negative control and baseline of activity. […] Furthermore, this assay endpoint can be referred to as a primary readout, because the performed assay has only produced 1 assay endpoint. […]
Chain of rat Mineralocorticoid Receptor (MR), Nr3c2 (gene 25672) (P22199 whole entry, looked up): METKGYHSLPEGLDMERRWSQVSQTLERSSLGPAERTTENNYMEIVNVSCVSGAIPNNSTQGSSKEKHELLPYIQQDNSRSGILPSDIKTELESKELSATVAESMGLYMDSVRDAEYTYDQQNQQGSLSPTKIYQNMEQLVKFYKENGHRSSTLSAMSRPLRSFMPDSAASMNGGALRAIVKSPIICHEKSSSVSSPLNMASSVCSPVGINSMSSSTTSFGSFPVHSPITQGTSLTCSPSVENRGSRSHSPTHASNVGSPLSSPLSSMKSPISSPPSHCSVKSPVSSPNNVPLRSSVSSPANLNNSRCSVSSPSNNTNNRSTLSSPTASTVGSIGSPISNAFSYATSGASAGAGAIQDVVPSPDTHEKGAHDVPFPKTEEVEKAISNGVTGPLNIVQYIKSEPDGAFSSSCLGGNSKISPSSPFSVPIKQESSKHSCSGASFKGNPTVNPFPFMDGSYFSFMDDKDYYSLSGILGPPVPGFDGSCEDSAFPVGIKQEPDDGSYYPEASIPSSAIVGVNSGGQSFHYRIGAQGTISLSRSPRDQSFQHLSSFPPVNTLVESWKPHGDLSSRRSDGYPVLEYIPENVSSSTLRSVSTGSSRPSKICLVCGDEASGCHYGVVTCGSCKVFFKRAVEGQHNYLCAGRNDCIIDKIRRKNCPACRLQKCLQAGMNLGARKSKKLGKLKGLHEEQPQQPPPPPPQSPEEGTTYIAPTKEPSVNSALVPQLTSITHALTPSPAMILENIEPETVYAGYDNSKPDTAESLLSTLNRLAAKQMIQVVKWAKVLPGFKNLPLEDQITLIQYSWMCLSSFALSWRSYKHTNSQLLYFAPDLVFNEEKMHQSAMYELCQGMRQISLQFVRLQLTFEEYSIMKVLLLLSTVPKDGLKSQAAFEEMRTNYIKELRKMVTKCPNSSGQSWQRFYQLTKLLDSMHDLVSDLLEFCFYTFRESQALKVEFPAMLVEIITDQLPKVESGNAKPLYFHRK
Binding assays used specific radioligands (tritiated, iodinated) with non-radioactive competitive displacement ligands in agonist or antagonist protocols (as indicated) and various reference compounds and inhibitors to titrate specific binding to receptors and transporters. Most enzyme assays (CYPs, kinases, phosphatases, proteases, HDACs) used recombinant protein and specific substrates (fluorescence mostly, some colorimetric and radioactive) and inhibitors, followed by a biochemical separation of substrate and product. […]

Records with an inconclusive call do not appear. The source made the active and inactive calls. Rule for the calls: active = hit-call score of the fitted dose curve at least 0.9, where 1 is the maximum; inconclusive = response in the unintended direction; inactive = score below 0.9.

Chain of Estrogen receptor (Homo sapiens) (P03372 whole entry, looked up, the tested form may be a part): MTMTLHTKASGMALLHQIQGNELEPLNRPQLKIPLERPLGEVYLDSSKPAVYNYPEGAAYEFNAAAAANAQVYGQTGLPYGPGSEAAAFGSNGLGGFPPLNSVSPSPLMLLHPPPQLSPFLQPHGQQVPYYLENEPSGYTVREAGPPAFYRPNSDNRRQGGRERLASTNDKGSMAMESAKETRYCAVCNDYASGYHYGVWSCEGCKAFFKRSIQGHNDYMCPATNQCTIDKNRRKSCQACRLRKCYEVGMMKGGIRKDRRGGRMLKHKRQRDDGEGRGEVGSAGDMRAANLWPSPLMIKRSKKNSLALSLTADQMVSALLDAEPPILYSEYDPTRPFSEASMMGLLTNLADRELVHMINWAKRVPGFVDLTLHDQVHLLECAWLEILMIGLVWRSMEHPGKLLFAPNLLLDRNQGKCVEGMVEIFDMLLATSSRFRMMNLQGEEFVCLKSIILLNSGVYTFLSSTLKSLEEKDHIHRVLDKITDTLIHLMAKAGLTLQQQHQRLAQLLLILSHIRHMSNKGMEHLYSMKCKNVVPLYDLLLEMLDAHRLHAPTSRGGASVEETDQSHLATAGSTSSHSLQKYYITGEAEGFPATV
T1 sequence (P03372 whole entry, looked up, the tested form may be a part): as above
T1 sequence (Q92731 whole entry, looked up, the tested form may be a part): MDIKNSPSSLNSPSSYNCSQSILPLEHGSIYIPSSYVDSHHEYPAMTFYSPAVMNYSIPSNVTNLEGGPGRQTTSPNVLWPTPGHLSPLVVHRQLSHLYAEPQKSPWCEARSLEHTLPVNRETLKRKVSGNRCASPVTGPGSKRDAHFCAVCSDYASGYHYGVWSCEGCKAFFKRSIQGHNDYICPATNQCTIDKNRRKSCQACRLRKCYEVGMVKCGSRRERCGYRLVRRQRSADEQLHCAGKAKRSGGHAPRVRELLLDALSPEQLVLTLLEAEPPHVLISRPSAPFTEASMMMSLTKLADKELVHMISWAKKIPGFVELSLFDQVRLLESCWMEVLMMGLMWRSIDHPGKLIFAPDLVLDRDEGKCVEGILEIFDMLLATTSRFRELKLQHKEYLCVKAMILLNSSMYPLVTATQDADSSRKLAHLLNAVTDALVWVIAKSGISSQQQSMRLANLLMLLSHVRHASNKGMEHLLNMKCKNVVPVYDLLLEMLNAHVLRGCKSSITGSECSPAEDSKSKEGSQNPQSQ
Chain of Estrogen receptor beta (Homo sapiens) (Q92731 whole entry, looked up, the tested form may be a part): as above
Chain of Androgen Receptor/SRC-1 Co-activator, AR (gene 367) (P10275 whole entry, looked up, the tested form may be a part): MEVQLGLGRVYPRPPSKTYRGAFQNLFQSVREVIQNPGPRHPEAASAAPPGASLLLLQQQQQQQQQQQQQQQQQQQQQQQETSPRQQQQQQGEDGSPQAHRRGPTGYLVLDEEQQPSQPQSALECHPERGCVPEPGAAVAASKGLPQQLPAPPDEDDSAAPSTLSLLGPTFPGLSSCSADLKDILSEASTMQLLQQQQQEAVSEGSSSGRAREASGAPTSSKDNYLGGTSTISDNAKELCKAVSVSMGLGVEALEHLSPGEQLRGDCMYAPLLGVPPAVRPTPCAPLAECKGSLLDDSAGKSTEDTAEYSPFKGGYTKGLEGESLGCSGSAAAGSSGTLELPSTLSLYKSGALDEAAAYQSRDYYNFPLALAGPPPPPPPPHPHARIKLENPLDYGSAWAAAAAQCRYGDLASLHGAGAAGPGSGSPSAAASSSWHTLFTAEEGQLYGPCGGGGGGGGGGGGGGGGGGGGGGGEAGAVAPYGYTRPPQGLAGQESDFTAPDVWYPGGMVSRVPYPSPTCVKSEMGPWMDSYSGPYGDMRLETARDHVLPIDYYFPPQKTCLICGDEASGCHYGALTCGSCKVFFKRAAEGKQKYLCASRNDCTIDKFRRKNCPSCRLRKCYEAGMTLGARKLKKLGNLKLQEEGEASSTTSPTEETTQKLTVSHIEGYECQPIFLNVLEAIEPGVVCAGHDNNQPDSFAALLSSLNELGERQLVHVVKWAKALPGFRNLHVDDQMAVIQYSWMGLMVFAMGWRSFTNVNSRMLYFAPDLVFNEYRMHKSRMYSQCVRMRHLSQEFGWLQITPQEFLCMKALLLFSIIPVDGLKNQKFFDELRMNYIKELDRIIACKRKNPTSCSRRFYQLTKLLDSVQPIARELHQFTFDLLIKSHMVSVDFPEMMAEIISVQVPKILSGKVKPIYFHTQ

Consider `O=[N+]([O-])c1ccccc1`, for which the compound was classed as inactive in assay [1], in assay [2], in assay [3], in assay [4] and in assay [5].
Turning to `c1ccc2c(c1)Nc1ccccc1S2`, the compound was called inactive in assay [1], in assay [2], in assay [3], in assay [4] and in assay [5].
On to `Cc1ccc([N+](=O)[O-])cc1C`, for which the call in assay [1], in assay [3], in assay [4] and in assay [5] was inactive.
A word on the AC50: it is the concentration at which the activity in the assay is half-maximal. Regarding `CCCCC(CC)COP(=O)(Oc1ccccc1)Oc1ccccc1` (configuration not stated), the compound was classed as inactive in assay [1], in assay [2], in assay [6], in assay [7] and in assay [5]. Also, the concentration at half-maximal activity (AC50) was 12.2 µM (active) in assay [3] and 50 µM (active) in assay [4].
Turning to `CC(Cc1ccc(OCC(=O)O)cc1)NCC(O)c1csc(C(F)(F)F)n1` (configuration not stated), the result in assay [1], in assay [2], in assay [4] and in assay [5] was inactive.
With `O=NN1CCCC1`, the AC50 in assay [1] is 12.1 µM (active). Further, the call in assay [2], in assay [3], in assay [4] and in assay [5] was inactive.
For `O=P(Oc1ccccc1)(Oc1ccccc1)Oc1ccccc1`, the AC50 in assay [1] is 12.4 µM (active); in assay [2], 12.1 µM (active); in assay [3] it was 12.2 µM (active); in assay [4], 12.4 µM (active); in assay [5], 12.2 µM (active).
With `O=c1ssc(Cl)c1Cl`, the result in assay [1], in assay [2] and in assay [5] was inactive.
Take `CCCCOCCOP(=O)(OCCOCCCC)OCCOCCCC`: the compound was classed as inactive in assay [1], in assay [2], in assay [4] and in assay [5].
Regarding `CSC(C)(C)C=NO`, the result in assay [1] and in assay [2] was inactive. For the same compound, in assay [8], the AC50 is 4.44 µM (active).
On to `O=S1(=O)OCC2C(CO1)C1(Cl)C(Cl)=C(Cl)C2(Cl)C1(Cl)Cl` (configuration not stated), for which the compound was classed as inactive in assay [1], in assay [2], in assay [3] and in assay [5]. In assay [4], the AC50 was 86.8 µM (active).
For `Cc1ccc(N)cc1N`, the compound was classed as inactive in assay [1], in assay [2], in assay [3], in assay [4] and in assay [5].
Turning to `O=C(O)C1C(C(=O)O)C2(Cl)C(Cl)=C(Cl)C1(Cl)C2(Cl)Cl` (configuration not stated), the call in assay [1], in assay [2], in assay [3], in assay [4] and in assay [5] was inactive.
As for `Cc1ccc(O)cc1C`, the call in assay [1], in assay [2], in assay [3], in assay [4] and in assay [5] was inactive.
Take `c1nc[nH]n1`: the compound was called inactive in assay [1], in assay [2], in assay [3], in assay [4] and in assay [5].
As to `CCN(CC)c1ccccc1`, the call in assay [1], in assay [2], in assay [3], in assay [6], in assay [7] and in assay [4] was inactive. Besides, the outcome in assay [5] was inactive.
With `O=C(O)CF`, the outcome in assay [1], in assay [2], in assay [3], in assay [4] and in assay [5] was inactive.
`CCC1(c2ccccc2)C(=O)N=C(O)NC1=O` (configuration not stated): the result in assay [1], in assay [3] and in assay [5] was inactive.
For `Nc1ccc2ccccc2c1`, the call in assay [1], in assay [2], in assay [3], in assay [4] and in assay [5] was inactive.
Turning to `c1cc2c3c(cccc3c1)CC2`, the call in assay [1], in assay [2], in assay [3], in assay [6], in assay [4] and in assay [5] was inactive.
Turning to `CC(C)(C)N(NC(=O)c1ccc(Cl)cc1)C(=O)c1ccccc1`, the compound was classed as inactive in assay [1], in assay [6], in assay [7], in assay [4] and in assay [5].
Consider `Nc1cc2c3c(c1)C(c1ccccc1)=N[C@@H](NC(=O)c1cccnc1)C(=O)N3CC2`, for which the outcome in assay [1], in assay [2], in assay [4] and in assay [5] was inactive.
`FC(F)(F)c1ccc(Cl)cc1`: the compound was classed as inactive in assay [2], in assay [4] and in assay [5].
On to `CCOC(=O)c1ccccc1N`, for which the outcome in assay [1], in assay [2], in assay [3], in assay [4] and in assay [5] was inactive.
With `CCOS(=O)(=O)OCC`, the result in assay [1], in assay [2], in assay [3] and in assay [4] was inactive.
Turning to `COC(N)=O`, the compound was classed as inactive in assay [1], in assay [2], in assay [3], in assay [4] and in assay [5].
With `CCOc1ccc(C(C)(C)COCc2cccc(Oc3ccccc3)c2)cc1`, the call in assay [1], in assay [3], in assay [4] and in assay [5] was inactive.
On to `CCOP(=S)(NC(C)C)Oc1ccccc1C(=O)OC(C)C` (configuration not stated), for which, in assay [8], the result was inactive.
In the case of `CC(C)(C)OOC(C)(C)C`, the call in assay [1], in assay [2], in assay [3], in assay [4] and in assay [5] was inactive.
Turning to `CCOP(=S)(OCC)SCSCC`, the compound was called inactive in assay [1], in assay [2], in assay [3], in assay [4] and in assay [5].
Consider `O=C(CBr)OCc1ccccc1`, for which the call in assay [1], in assay [2], in assay [3], in assay [4] and in assay [5] was inactive.
Regarding `CCOP(=S)(Oc1ccc([N+](=O)[O-])cc1)c1ccccc1` (configuration not stated), the compound was called inactive in assay [1]. The AC50 is 14.8 µM (active) in assay [2], 19.2 µM (active) in assay [3], 14.1 µM (active) in assay [4] and 26.4 µM (active) in assay [5].
In the case of `CCCCC(CC)COC(=O)c1c(Br)c(Br)c(Br)c(Br)c1C(=O)OCC(CC)CCCC` (configuration not stated), the compound was classed as inactive in assay [1], in assay [2], in assay [3], in assay [4] and in assay [5].
